# Laboratory results from publication PMC8384837, “Expanding the binding specificity for RNA recognition by a PUF domain”.
# Where a chain is given by its changes, count along the chain named.
# Legend:
# Assay in all cases: yeast three-hybrid, YBZ-1, SC-Leu-His + 0.5 mM 3-AT, 4 days
# Conditions in all cases: tags: N-Gal4 AD-HA kept; label: inside an RPR1-promoter hybrid RNA with tandem MS2 sites; ssRNA
# PUM1 PUF domain R5-RRF = PUM1 PUF domain R5-RRF (Homo sapiens, UniProt Q14671 828-1176, C1007R;Q1011F)
# How it was run: (§1)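 The interaction score is the log change in how often each variant appears, from input to selection. Frequencies came from PCR-amplified, Illumina-sequenced repeat regions of Pumilio-1 PUF domain libraries grown in strain YBZ-1 (LexA–MS2 coat fusion, HIS3 reporter) alongside matching RNA elements. Input plates were SC-Leu and selection plates were SC-Leu-His + 0.5 mM 3-AT, each for four days, and the log2 calculation used a pseudocount of 1 where a variant was absent.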
# PUM1 PUF domain R5-KYA = PUM1 PUF domain R5-KYA (Homo sapiens, UniProt Q14671 828-1176, C1007K;R1008Y;Q1011A)
# How it was run: as §1
# PUM1 PUF domain R5-CNH = PUM1 PUF domain R5-CNH (Homo sapiens, UniProt Q14671 828-1176, R1008N;Q1011H)
# How it was run: as §1
# PUM1 PUF domain R5-RAT = PUM1 PUF domain R5-RAT (Homo sapiens, UniProt Q14671 828-1176, C1007R;R1008A;Q1011T)
# How it was run: as §1
# PUM1 PUF domain R1-GCK = PUM1 PUF domain R1-GCK (Homo sapiens, UniProt Q14671 828-1176, S863G;R864C;Q867K)
# How it was run: as §1
# PUM1 PUF domain R5-RFW = PUM1 PUF domain R5-RFW (Homo sapiens, UniProt Q14671 828-1176, C1007R;R1008F;Q1011W)
# How it was run: as §1
# PUM1 PUF domain R4-WGG = PUM1 PUF domain R4-WGG (Homo sapiens, UniProt Q14671 828-1176, N971W;H972G;Q975G)
# Chain of PUM1 PUF domain R4-WGG (Q14671 828-1176 N971W/H972G/Q975G): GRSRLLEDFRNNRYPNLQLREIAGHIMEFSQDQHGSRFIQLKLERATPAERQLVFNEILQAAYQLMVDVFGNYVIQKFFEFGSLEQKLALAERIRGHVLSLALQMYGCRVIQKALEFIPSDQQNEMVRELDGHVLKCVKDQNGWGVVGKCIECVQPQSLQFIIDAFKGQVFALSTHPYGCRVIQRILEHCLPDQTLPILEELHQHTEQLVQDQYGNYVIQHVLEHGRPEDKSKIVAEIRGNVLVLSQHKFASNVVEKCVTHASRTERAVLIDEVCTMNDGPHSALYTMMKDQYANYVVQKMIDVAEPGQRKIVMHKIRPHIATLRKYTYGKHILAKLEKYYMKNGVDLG
# How it was run: as §1
# PUM1 PUF domain R4-LHH = PUM1 PUF domain R4-LHH (Homo sapiens, UniProt Q14671 828-1176, N971L;Q975H)
# How it was run: as §1
# PUM1 PUF domain R6-VWI = molecular target: T1, PUM1 PUF domain R6-VWI (Homo sapiens, UniProt Q14671 828-1176, N1043V;Y1044W;Q1047I)
# T1 sequence: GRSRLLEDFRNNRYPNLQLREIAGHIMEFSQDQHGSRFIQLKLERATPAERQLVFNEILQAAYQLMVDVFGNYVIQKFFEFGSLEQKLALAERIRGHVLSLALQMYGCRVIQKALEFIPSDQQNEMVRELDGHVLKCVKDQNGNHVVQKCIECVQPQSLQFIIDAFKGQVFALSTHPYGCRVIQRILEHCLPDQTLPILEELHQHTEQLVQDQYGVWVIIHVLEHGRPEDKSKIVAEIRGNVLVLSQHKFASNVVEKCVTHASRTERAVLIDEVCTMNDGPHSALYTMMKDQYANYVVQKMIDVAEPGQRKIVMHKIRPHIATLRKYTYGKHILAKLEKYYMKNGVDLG
# How it was run: as §1
# PUM1 PUF domain R7-RNR = PUM1 PUF domain R7-RNR (Homo sapiens, UniProt Q14671 828-1176, S1079R;E1083R)
# How it was run: as §1
# PUM1 PUF domain R8-RKV = PUM1 PUF domain R8-RKV (Homo sapiens, UniProt Q14671 828-1176, N1122R;Y1123K;Q1126V)
# How it was run: as §1
# PUM1 PUF domain R8-LYL = PUM1 PUF domain R8-LYL (Homo sapiens, UniProt Q14671 828-1176, N1122L;Q1126L)
# How it was run: as §1
# PUM1 PUF domain R8-KFL = PUM1 PUF domain R8-KFL (Homo sapiens, UniProt Q14671 828-1176, N1122K;Y1123F;Q1126L)
# How it was run: as §1
# PUM1 PUF domain R1-SRD = PUM1 PUF domain R1-SRD (Homo sapiens, UniProt Q14671 828-1176, Q867D)
# How it was run: as §1
# PUM1 PUF domain R6-RYK = molecular target: T2, PUM1 PUF domain R6-RYK (Homo sapiens, UniProt Q14671 828-1176, N1043R;Q1047K)
# T2 sequence: T1 sequence with V216R, W217Y, I220K
# How it was run: as §1
# PUM1 PUF domain R3-THE = PUM1 PUF domain R3-THE (Homo sapiens, UniProt Q14671 828-1176, C935T;R936H;Q939E)
# How it was run: as §1
# PUM1 PUF domain R6-GWI = molecular target: T3, PUM1 PUF domain R6-GWI (Homo sapiens, UniProt Q14671 828-1176, N1043G;Y1044W;Q1047I)
# T3 sequence: T1 sequence with V216G
# How it was run: as §1
# PUM1 PUF domain R4-CRA = PUM1 PUF domain R4-CRA (Homo sapiens, UniProt Q14671 828-1176, N971C;H972R;Q975A)
# How it was run: as §1
# PUM1 PUF domain R4-DHA = PUM1 PUF domain R4-DHA (Homo sapiens, UniProt Q14671 828-1176, N971D;Q975A)
# How it was run: as §1
# PUM1 PUF domain R6-SRD = molecular target: T4, PUM1 PUF domain R6-SRD (Homo sapiens, UniProt Q14671 828-1176, N1043S;Y1044R;Q1047D)
# T4 sequence: T1 sequence with V216S, W217R, I220D
# How it was run: as §1
sequence,measurement,setting,value
GGCUAGAACUAGUGGAUCCCCCGGCGCCCGGCGGCUCGAGCCCGGGUAAGUGUUAAUAGUCUGCAUGCCGCCGGGCGCCAUGCCUGCAGGUCGACUCUAGAAAACAUG,binding signal,PUM1 PUF domain R5-RRF,3.3 log2 enrichment (interaction score)
same,binding signal,PUM1 PUF domain R5-KYA,4.12 log2 enrichment (interaction score)
same,binding signal,PUM1 PUF domain R5-CNH,2.78 log2 enrichment (interaction score)
same,binding signal,PUM1 PUF domain R5-RAT,1.36 log2 enrichment (interaction score)
GGCUAGAACUAGUGGAUCCCCCGGCGCCCGGCGGCUCGAGCCCGGGUAAGUGUAAAUCGUCUGCAUGCCGCCGGGCGCCAUGCCUGCAGGUCGACUCUAGAAAACAUG,binding signal,PUM1 PUF domain R1-GCK,2.79 log2 enrichment (interaction score)
GGCUAGAACUAGUGGAUCCCCCGGCGCCCGGCGGCUCGAGCCCGGGUAAGUGUCAAUAGUCUGCAUGCCGCCGGGCGCCAUGCCUGCAGGUCGACUCUAGAAAACAUG,binding signal,PUM1 PUF domain R5-RRF,3.03 log2 enrichment (interaction score)
same,binding signal,PUM1 PUF domain R5-RFW,3.42 log2 enrichment (interaction score)
same,binding signal,PUM1 PUF domain R5-KYA,3.04 log2 enrichment (interaction score)
same,binding signal,PUM1 PUF domain R5-RAT,3.06 log2 enrichment (interaction score)
GGCUAGAACUAGUGGAUCCCCCGGCGCCCGGCGGCUCGAGCCCGGGUAAGUGUAUAUAGUCUGCAUGCCGCCGGGCGCCAUGCCUGCAGGUCGACUCUAGAAAACAUG,binding signal,PUM1 PUF domain R4-WGG,3.71 log2 enrichment (interaction score)
same,binding signal,PUM1 PUF domain R4-LHH,4.06 log2 enrichment (interaction score)
GGCUAGAACUAGUGGAUCCCCCGGCGCCCGGCGGCUCGAGCCCGGGUAAGUGAAAAUAGUCUGCAUGCCGCCGGGCGCCAUGCCUGCAGGUCGACUCUAGAAAACAUG,binding signal,PUM1 PUF domain R6-VWI,5.74 log2 enrichment (interaction score)
GGCUAGAACUAGUGGAUCCCCCGGCGCCCGGCGGCUCGAGCCCGGGUAAGUCUAAAUAGUCUGCAUGCCGCCGGGCGCCAUGCCUGCAGGUCGACUCUAGAAAACAUG,binding signal,PUM1 PUF domain R7-RNR,4.72 log2 enrichment (interaction score)
GGCUAGAACUAGUGGAUCCCCCGGCGCCCGGCGGCUCGAGCCCGGGUAAGCGUAAAUAGUCUGCAUGCCGCCGGGCGCCAUGCCUGCAGGUCGACUCUAGAAAACAUG,binding signal,PUM1 PUF domain R8-RKV,2.31 log2 enrichment (interaction score)
same,binding signal,PUM1 PUF domain R8-LYL,2.29 log2 enrichment (interaction score)
same,binding signal,PUM1 PUF domain R8-KFL,4.76 log2 enrichment (interaction score)
GGCUAGAACUAGUGGAUCCCCCGGCGCCCGGCGGCUCGAGCCCGGGUAAGUGUAAAUGGUCUGCAUGCCGCCGGGCGCCAUGCCUGCAGGUCGACUCUAGAAAACAUG,binding signal,PUM1 PUF domain R1-SRD,3.35 log2 enrichment (interaction score)
GGCUAGAACUAGUGGAUCCCCCGGCGCCCGGCGGCUCGAGCCCGGGUAAGUGUGAAUAGUCUGCAUGCCGCCGGGCGCCAUGCCUGCAGGUCGACUCUAGAAAACAUG,binding signal,PUM1 PUF domain R5-RFW,2.92 log2 enrichment (interaction score)
same,binding signal,PUM1 PUF domain R5-KYA,0.9 log2 enrichment (interaction score)
GGCUAGAACUAGUGGAUCCCCCGGCGCCCGGCGGCUCGAGCCCGGGUAAGUUUAAAUAGUCUGCAUGCCGCCGGGCGCCAUGCCUGCAGGUCGACUCUAGAAAACAUG,binding signal,PUM1 PUF domain R7-RNR,5.92 log2 enrichment (interaction score)
GGCUAGAACUAGUGGAUCCCCCGGCGCCCGGCGGCUCGAGCCCGGGUAAGUGUAAAUAGUCUGCAUGCCGCCGGGCGCCAUGCCUGCAGGUCGACUCUAGAAAACAUG,binding signal,PUM1 PUF domain R8-LYL,0.84 log2 enrichment (interaction score)
same,binding signal,PUM1 PUF domain R4-WGG,2.44 log2 enrichment (interaction score)
same,binding signal,PUM1 PUF domain R5-RFW,1.35 log2 enrichment (interaction score)
same,binding signal,PUM1 PUF domain R6-RYK,3.06 log2 enrichment (interaction score)
same,binding signal,PUM1 PUF domain R5-KYA,3.48 log2 enrichment (interaction score)
same,binding signal,PUM1 PUF domain R3-THE,2.11 log2 enrichment (interaction score)
same,binding signal,PUM1 PUF domain R6-GWI,2.34 log2 enrichment (interaction score)
same,binding signal,PUM1 PUF domain R4-CRA,3.82 log2 enrichment (interaction score)
GGCUAGAACUAGUGGAUCCCCCGGCGCCCGGCGGCUCGAGCCCGGGUAAGUGUACAUAGUCUGCAUGCCGCCGGGCGCCAUGCCUGCAGGUCGACUCUAGAAAACAUG,binding signal,PUM1 PUF domain R4-WGG,3.3 log2 enrichment (interaction score)
same,binding signal,PUM1 PUF domain R4-DHA,5.96 log2 enrichment (interaction score)
GGCUAGAACUAGUGGAUCCCCCGGCGCCCGGCGGCUCGAGCCCGGGUAAGUGUAGAUAGUCUGCAUGCCGCCGGGCGCCAUGCCUGCAGGUCGACUCUAGAAAACAUG,binding signal,PUM1 PUF domain R4-WGG,1.6 log2 enrichment (interaction score)
GGCUAGAACUAGUGGAUCCCCCGGCGCCCGGCGGCUCGAGCCCGGGUAAGUGGAAAUAGUCUGCAUGCCGCCGGGCGCCAUGCCUGCAGGUCGACUCUAGAAAACAUG,binding signal,PUM1 PUF domain R6-SRD,4.81 log2 enrichment (interaction score)
GGCUAGAACUAGUGGAUCCCCCGGCGCCCGGCGGCUCGAGCCCGGGUAAGUGUAAAUUGUCUGCAUGCCGCCGGGCGCCAUGCCUGCAGGUCGACUCUAGAAAACAUG,binding signal,PUM1 PUF domain R1-GCK,1.58 log2 enrichment (interaction score)
